# Laboratory results as given in PubChem BioAssay (NCI).
# The panel holds about 83,000 compounds, 20% with a hit somewhere; the sample as a whole holds those more often.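 Results are percent growth after 48 hours of single-concentration exposure. 100 means growth as in untreated cells, lower positive values show inhibition; negative values down to -100 show cell death.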 Values without a mark were called inactive. Active and inactive are the calls of the source. How the source made its calls: active means growth percent below 10; inactive means the rest.
# Columns and labels:
# Assay in all cases: NCI-60 one-dose screen, 48 h (100 = growth as untreated, 0 = no growth, -100 = all killed)
# Settings in all cases: 10 µM unless noted
# [1] = tested on: NCI-H23 lung
# [2] = tested on: NCI-H226 lung
# [3] = tested on: NCI-H322M lung
# [4] = tested on: HOP-62 NSCLC
# [5] = tested on: NCI-H460 lung
# [6] = tested on: HOP-92 NSCLC
# [7] = tested on: NCI-H522 lung
# [8] = tested on: A549/ATCC NSCLC
# [9] = tested on: 786-0 renal
# [10] = tested on: COLO 205 colon
Structure (SMILES),growth [1],growth [2],growth [3],growth [4],growth [5],growth [6],growth [7],growth [8],growth [9],growth [10]
CC(=O)Nc1nc(N)nc(NC(C)=O)c1N=O,95.3%,105%,140%,106%,123%,108%,101%,107%,106%,116%
O=C1/C(=C/c2ccc(Cl)cc2)CN(C(=O)CCN2CCC(=NO)CC2)C/C1=C\c1ccc(Cl)cc1,-57% (active),-20.5% (active),-75% (active),-80.1% (active),-67% (active),-39.1% (active),-92.1% (active),2.34% (active),-76.9% (active),-83.9% (active)
COc1ccc(C(=O)c2cc(OC)c3c(c2)OCO3)cc1O,30.4%,66.9%,51.4%,35.5%,8.5% (active),44.1%,-7.3% (active),24.5%,44%,84.9%
NC(=O)CCCN1C/C(=C\c2ccccc2)C(=O)c2ccccc21,95.6%,86.4%,88.2%,88.8%,111%,84.4%,80.4%,95.1%,96.6%,105%
COc1cc2c(c(OC)c1OC)-c1ccc(N)c(=O)cc1[C@@H](NC(C)=O)CC2,4.57% (active),40.1%,27.4%,46.1%,-2.43% (active),31%,-34.2% (active),21.3%,19.7%,-71.8% (active)
O=C(Nc1cccc(-n2cc(-c3ccncc3)c(-c3ccc(Cl)c(O)c3)n2)c1)Nc1cccc(C(F)(F)F)c1,14.6%,35.1%,48.2%,38.1%,7.29% (active),-17.7% (active),-10.8% (active),5.74% (active),34.4%,94.2%
Cc1ccc(S(=O)(=O)Nc2c(Br)cc(Br)cc2C(N)=O)cc1,96%,102%,88.4%,109%,105%,94.4%,115%,117%,101%,103%
COc1ccc(-c2nc3sc(-c4cc(OC)c(OC)c(OC)c4)nn3c2/C=C2/C(=O)Nc3ccc(F)cc32)cc1,2.52% (active),110%,-59.4% (active),4.69% (active),-26.6% (active),-58.8% (active),8.56% (active),-63.6% (active),-50.3% (active),-43.8% (active)
Cc1c(C(=N)C(C#N)C#N)c(=N)oc2c1ccc1ccccc12,73.2%,95%,89.9%,93.6%,97.4%,73.1%,-3.19% (active),92.8%,94%,115%
C=C(C)[C@@H]1C[C@@H]2Cc3ccc(Cl)c(C)c3N1O2,97.4%,107%,108%,98%,106%,77.5%,84.8%,89.9%,98.5%,112%
C=C1C(=O)O[C@H]2[C@H]1CC/C(COC(=O)NCc1ccccc1OC)=C\CC[C@@]1(C)O[C@@H]21,73.6%,55.6%,93.2%,77.1%,59.2%,32.6%,-73.6% (active),71.6%,7.8% (active),-35.2% (active)
Cc1ccc(N2CCN(C(C)C(N)=O)CC2)cc1 (stereo not given),104%,109%,116%,109%,121%,123%,90.7%,113%,103%,122%
O=[N+]([O-])c1ccc(C(c2ccccc2)c2ccccc2)cc1,89.6%,100%,78%,102%,94%,85.9%,87%,91.5%,99.4%,92.6%
O=C(CCl)N(C1CCCCC1)C1CCCCC1,87.9%,105%,98.8%,119%,107%,92.8%,-36.8% (active),115%,99.3%,109%
COc1ccc(/C=C2\CN(Cc3cn(CCNc4ccnc5cc(Cl)ccc45)nn3)C/C(=C\c3ccc(OC)c(OC)c3)C2=O)cc1OC,48%,17%,44.7%,-7.73% (active),-28.5% (active),-16.1% (active),-67.8% (active),22.7%,15.9%,10.1%
COc1ccc(C2C(C#N)=C(N)Oc3c2ccc2ccccc32)cc1 (stereo not given),52.8%,39.4%,67.8%,37.3%,14.6%,48.4%,3.93% (active),57.1%,73.1%,91.1%
COc1cccc(/C=C2\Oc3cc(OCCCN4CCCC4)ccc3C2=O)c1,88%,95.4%,88.2%,98.1%,78.4%,74.1%,92.2%,91%,74.4%,86.7%
COc1ccc(C(=O)n2nc(/C=C/c3ccc(O)c(OC)c3)cc2/C=C/c2ccc(O)c(OC)c2)cc1,7.96% (active),13%,11.7%,5.2% (active),4.37% (active),-10.7% (active),-6.8% (active),3.98% (active),2.92% (active),-66.2% (active)
Cc1ccc(C(=O)C2=Cc3cc4ccccc4n3Cc3cnnn32)cc1,100%,98.1%,95.9%,87.4%,108%,86%,64.5%,99.2%,94.6%,111%
Nc1nc(Nc2cc(Cl)cc(Cl)c2)nn1S(=O)(=O)c1ccc2ccccc2c1,66.5%,66.7%,76.4%,66%,27.8%,-10.4% (active),69%,42.7%,25.5%,66.5%
N=C(N)c1ccc(-c2ccc(-c3ccc(-c4cccs4)s3)s2)cc1,98.8%,93.4%,43%,93.8%,21.7%,54.6%,100%,14%,89.9%,102%
COc1ccc(C(=O)N2NC(=O)/C(=C/c3cn(-c4ccccc4)nc3-c3ccccc3)N=C2c2ccccc2)cc1,97.3%,102%,97.3%,115%,106%,100%,95.9%,91.6%,93%,120%
CC(C)(C)NCCC(O)c1cc2c(Cl)cc(Cl)cc2c2cc(C(F)(F)F)ccc12 (stereo not given),-78.6% (active),-73.8% (active),-54.2% (active),-87.1% (active),-73.6% (active),-62.1% (active),-81.8% (active),-88.2% (active),-65.5% (active),-87.3% (active)
O=C(Nc1ccc(Cl)c(Cl)c1)NS(=O)(=O)c1cnccc1Oc1ccc(F)cc1,39.3%,74.9%,89.2%,80.6%,44.6%,52.7%,20.2%,28%,83.9%,90.4%
COc1cc(-c2nn(C(=O)NS(=O)(=O)c3ccccc3)cc2-c2ccncc2)ccc1Cl,88.1%,66.9%,97.2%,58.9%,103%,28.3%,77%,71.9%,71.4%,70.6%
Nc1cc2c([nH]c[n+]2CC#CCCl)c(SCC#CCCl)n1,-72.2% (active),-42.5% (active),-66.6% (active),-62.8% (active),-7.39% (active),-39.7% (active),-90.7% (active),-7.51% (active),-86.5% (active),-48.5% (active)
COc1ccc(C(=O)N2NC(=O)/C(=C/c3ccccc3F)N=C2c2ccccc2)cc1,93.5%,104%,110%,108%,106%,96.8%,102%,96.2%,102%,122%
